Rows were chosen to be rich in hits. Some 2.5% of all compounds tested hit in one or more screens of this group.
p53ts 32C kill: qHTS Screen for Compounds that Selectively Target Cancer Cells with p53 Mutations: Cytotoxicity of p53ts Cells at the Permissive Temperature | H1299-p53A138V at 32C, ATP luminescence viability, 24 h | Potency, µM (top dose mostly 46.1 µM), actives largely listed as cytotoxic | hit rate 0.93% among 130,000 | AID 924, 2007; also: nearly all actives have a fitted effect of over 55% in size
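H1299-p53 A138V cells (temperature-sensitive p53) exposed 24 h to up to 46 uM compound at 32C, where p53 is wild-type in conformation. Viability read as ATP luminescence and normalised to DMSO and 100 uM tamoxifen. AC50 fitted with the Hill equation.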
FLuc inh: qHTS Assay for Inhibitors of Firefly Luciferase. purified firefly luciferase, luminescence, 8 min. Potency, µM (series often up to 57.1 µM), most hits filed as inhibitors. hit rate 2.2% among 72,000. AID 411, 2009; also: nearly all actives have a fitted effect of over 40% in size
Target sequence (P08659 whole entry, looked up): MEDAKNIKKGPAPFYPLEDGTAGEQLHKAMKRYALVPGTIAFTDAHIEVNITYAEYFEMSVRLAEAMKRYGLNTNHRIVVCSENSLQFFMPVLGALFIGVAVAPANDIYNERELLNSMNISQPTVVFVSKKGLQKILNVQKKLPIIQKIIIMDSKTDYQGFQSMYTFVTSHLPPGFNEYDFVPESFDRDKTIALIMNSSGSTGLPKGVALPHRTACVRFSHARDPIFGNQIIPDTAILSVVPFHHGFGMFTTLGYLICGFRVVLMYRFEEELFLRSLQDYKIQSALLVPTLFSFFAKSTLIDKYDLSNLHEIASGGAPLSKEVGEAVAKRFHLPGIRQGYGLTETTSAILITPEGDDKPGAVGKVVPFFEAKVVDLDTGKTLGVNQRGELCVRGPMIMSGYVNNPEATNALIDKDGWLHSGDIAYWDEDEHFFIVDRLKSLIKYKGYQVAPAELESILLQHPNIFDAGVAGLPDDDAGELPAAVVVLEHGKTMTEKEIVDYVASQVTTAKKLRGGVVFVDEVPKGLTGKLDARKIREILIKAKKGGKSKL
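Substrate buffer containing 10 uM ATP (pH 7.2 imidazole, Mg2+, KCl, detergent, BSA) is dispensed, compound pinned in, then luciferase/luciferin detector mix added. After 8 min at ambient temperature, light output is measured.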
p53ts 39C kill: qHTS Screen for Compounds that Selectively Target Cancer Cells with p53 Mutations: Cytotoxicity of p53ts Cells at the Nonpermissive Temperature; H1299-p53A138V viability at 39C, ATP luminescence, 24 h; Potency, µM (top dose mostly 46.1 µM), most hits filed as cytotoxic; hit rate 1.5% among 130,000; also: nearly all actives have a fitted effect of over 55% in size
Large screens that a line does not name were inactive. Calls follow the shape of the dose curve; as a rule, active = well fitted curve in the direction sought with a large enough effect; inconclusive = small, poorly fitted or top-dose-only effect, or another doubt; inactive = no such curve, though single readings can be large; an effect the other way counts as inactive or inconclusive.

Cc1nonc1NC(=O)CSc1nnc(-c2ccoc2C)n1C	none
CCOc1ccccc1NC(=O)c1c(NC(=O)c2cccc(C)c2)sc2c1CCCC2	none (no result: FLuc inh)
CCN(CC)Cc1c(NC(=O)c2ccc(OC)cc2)sc2c1CCCC2	none (no result: FLuc inh)
Cc1nc(N2CCOCC2)c2nc(-c3ccccc3)n(CCCN3CCOCC3)c2n1	none (no result: FLuc inh)
Cc1ccc(C)c(Cn2c(=O)cc(C)c3c(C)nn(C)c32)c1	p53ts 39C kill inconclusive (no result: FLuc inh)
CCCCCCCCCCCCCCCCCCOC[C@@H](COP(=O)([O-])OCC[N+](C)(C)C)OC	none
COc1ccc(/C=C/C(=O)c2ccc(O)cc2O)cc1	p53ts 32C kill inconclusive (no result: FLuc inh)
CCc1ccc(Nc2cc(C)nc3nc(Cc4ccc(Cl)cc4)nn23)cc1	p53ts 39C kill 20µM (no result: FLuc inh)
C[C@@](N)(C(=O)O)c1cccc(CC(=O)O)c1	none
Clc1ccc(-c2nnc(NC3=NCCCCC3)o2)cc1	p53ts 32C kill 12.6µM, FLuc inh 2.51µM, p53ts 39C kill 12.6µM
O=C(CC1S/C(=N/N=C/c2cccs2)NC1=O)Nc1ccc(Cl)c(Cl)c1 (stereo not drawn)	none (no result: p53ts 32C kill, FLuc inh)
Cc1cc([C@](C)(N)C(=O)O)ccc1P(=O)(O)O	FLuc inh 25.1µM
COc1ccc2c(c1)N(CC[C@H]1CCCCN1C)c1ccccc1S2	none
C[N+](C)(C)CCCSc1nc2ccccc2[nH]1	none
O=C(Nc1cc(Cl)ccc1Cl)c1cc(S(=O)(=O)NCCc2ccccc2)ccc1F	p53ts 39C kill inconclusive (no result: FLuc inh)
Cc1ccc(Nc2cc(C)nc3nc(Cc4ccc(Cl)cc4)nn23)cc1	none (no result: FLuc inh)
CCN1C(=S)SC(=O)C1=C1C=C(C)N(Cc2ccco2)C(C)=C1	FLuc inh 10µM
COc1cccc(Cn2c(=O)cnc3cnc(N(C)C)nc32)c1	none
Cc1cnc(CNc2nc(-c3ccc(C(=O)N(C)C)cc3)nc3ccccc23)cn1	p53ts 32C kill inconclusive
Cc1cc(C(=O)CN2CCCCC2)c(C)n1-c1ccc(F)cc1	none (no result: p53ts 32C kill, FLuc inh)
Cc1ccc2nc(-c3ccccn3)oc2c1	p53ts 32C kill 3.16µM, FLuc inh 7.94µM, p53ts 39C kill 5.01µM
Cc1ccc(-c2cc(-c3ccccc3Cl)[nH]n2)c(O)c1	FLuc inh 10µM, p53ts 39C kill inconclusive
Cc1nn(C(C)C(=O)N2CCCCC2)c(=O)c2c1sc1ccccc12 (stereo not drawn)	none (no result: FLuc inh)
CCC(=O)Nc1cccc(-c2cn3ccsc3n2)c1	FLuc inh inconclusive
CC(=O)Nc1cc(-c2ccccc2)nn1Cc1cccc(Cl)c1	none (no result: FLuc inh)
Cc1ccccc1CCNC(=O)c1ccc2c(c1)nc1n2CCC(C)C1 (stereo not drawn)	p53ts 32C kill 12.6µM, p53ts 39C kill 12.6µM (no result: FLuc inh)
CC(C(=O)NCc1cccc(Br)c1)n1ncn2cccc2c1=O (stereo not drawn)	p53ts 32C kill inconclusive, p53ts 39C kill 13µM (no result: FLuc inh)
O=C1C=CC2(OCCCO2)C(Br)=C1	none (no result: FLuc inh)
Cc1[nH]n2c(=O)cc(C(C)(C)C)nc2c1-c1ccccc1	p53ts 39C kill inconclusive
O=C(Nc1ccccc1)N(Cc1cccs1)c1ccc(Cl)cc1	none (no result: FLuc inh)
CC(C)NC(=O)C(c1ccccc1)N1Cc2ccccc2C1=O (stereo not drawn)	none (no result: FLuc inh, p53ts 39C kill)
Cc1cc(C(=O)COC(=O)C2COc3ccccc3O2)c(C)n1CC1CCCO1 (stereo not drawn)	FLuc inh 16µM
CCCCC(=O)N(C)C	none (no result: FLuc inh)
COc1ccc(OC)c(C2OCCC=CC2C)c1 (stereo not drawn)	none (no result: FLuc inh)
CCN1CCN(CCC(=O)Nc2ccccc2OC)CC1	none
CC(=O)Nc1cccc(-c2nc3ccccc3c(=O)o2)c1	none
Nc1ccccc1C(=O)C[C@@H](N)C(=O)O	none (no result: p53ts 32C kill, p53ts 39C kill)
CCOC(=O)N1CCN(C(=O)Nc2ccc(Cl)cc2)CC1	none
Cc1ccccc1-c1cc(-c2ccccc2O)n[nH]1	FLuc inh inconclusive
COc1ccc(-n2c(-c3cccc(F)c3)nc3c(cnn3-c3ccc(C)cc3)c2=O)cc1	none (no result: FLuc inh)
c1cn2cc(-c3ccc4c(c3)OCO4)nc2s1	p53ts 32C kill 16µM, FLuc inh 7.9µM, p53ts 39C kill 13µM
Brc1ccc(-c2csc(/N=C/N3CCOCC3)n2)cc1	none
O=c1cc(-c2ccccc2)oc2cc(O[C@H]3O[C@H](CO)[C@@H](O)[C@H](O)[C@@H]3O)c(O)c(O)c12	none (no result: p53ts 32C kill, p53ts 39C kill)
CC(C)=CCC/C(C)=C/CO/N=C1/C[C@@H](O)[C@@H](O)[C@@H]2[C@@H]3C(=O)N(Cc4ccc5c(c4)OCO5)C(=O)[C@H]3CC[C@@H]12	none
CC1CN(C(=O)Nc2ccc(C(=O)NCc3cccc(F)c3)cc2)c2ccccc2S1 (stereo not drawn)	none (no result: FLuc inh)
Nc1nc(-c2ccc(Br)cc2)cs1	FLuc inh 13µM
Cc1ccnc(Nc2nc3ccccc3o2)n1	p53ts 32C kill 5.01µM, FLuc inh 6.31µM, p53ts 39C kill 7.94µM
CC(C)CC(=O)Nc1ccc2oc(-c3cccnc3)nc2c1	p53ts 32C kill inconclusive, FLuc inh 12.6µM, p53ts 39C kill inconclusive
CC(C)CC(=O)Nc1cccc(-c2cn3ccsc3n2)c1	p53ts 32C kill inconclusive, FLuc inh 16µM, p53ts 39C kill inconclusive
N#Cc1nc(Cc2cccc3ccccc23)oc1NCCN1CCCCC1	FLuc inh 7.9µM, p53ts 39C kill inconclusive
O=C(CN(Cc1ccc(F)cc1)C(=O)c1ccco1)NCc1ccc(F)cc1	none
CCCCCCC1=Cc2cc(OC)c(OC)cc2C(C2(C(=O)OCC)CCCC2=O)O1 (stereo not drawn)	none (no result: FLuc inh)
CC(C)(C)c1ccc(C(=O)Nc2ccc(C(=O)OCc3cc(=O)n4ccsc4n3)cc2)cc1	p53ts 32C kill 15.8µM, p53ts 39C kill 15.8µM (no result: FLuc inh)
NC(N)=NCCC[C@H](NC(=O)CC1(CC(=O)N2CCN(C3c4ccccc4NC(=O)c4ccccc43)CC2)CCCC1)C(=O)NCCn1c(=O)n(-c2ccccc2)n(-c2ccccc2)c1=O (stereo partly drawn)	none (no result: FLuc inh)
O=S(=O)(O)c1ccc2c(N=Nc3c(O)ccc4ccccc34)cccc2c1	none
O=C(NCCc1ccccc1)c1ccc2c(c1)nc1n2CCOC1	p53ts 32C kill 12.6µM, p53ts 39C kill 10µM (no result: FLuc inh)
O=CNc1ncn[nH]1	none
CCOC(=O)c1c(NC(=O)c2ccn(CC)n2)sc2c1CCCC2	none
Cc1cccc(NC(=O)CSc2nc(-c3ccccc3)cc(=O)[nH]2)c1C	none (no result: FLuc inh)
O=S1(=O)N=C(Nc2nc3c(s2)CCCC3)c2ccccc21	p53ts 32C kill 5.01µM, FLuc inh 2.51µM, p53ts 39C kill 3.98µM
CCCOc1ccc(-c2nc3ccccc3c(=O)o2)cc1	p53ts 32C kill 10µM, p53ts 39C kill 5µM (no result: FLuc inh)
CC1CCC2C(=O)OC(CN=[N+]=[N-])CN2C1c1ccc(Br)cc1 (stereo not drawn)	none (no result: FLuc inh)
Cc1ccc(-c2nc(-c3cccnc3)no2)c(C)c1	p53ts 32C kill inconclusive, FLuc inh 12.6µM, p53ts 39C kill inconclusive
Cc1ccc(-c2ccc(OCC(=O)N3CCOCC3)cc2)cc1	FLuc inh 13µM
CCCN1C[C@@H](CSC)C[C@H]2c3cccc4[nH]cc(c34)C[C@@H]21	none
CCOc1ccccc1NC(=O)c1nc(S(=O)(=O)Cc2cccc(C)c2)ncc1Cl	p53ts 32C kill 15.8µM, p53ts 39C kill 3.16µM (no result: FLuc inh)
CCN1C(=O)[C@H]2[C@H]3[C@H](O)[C@H](O)C/C(=N/O[C@@H]4O[C@H](COC(C)=O)[C@@H](OC(C)=O)[C@H](OC(C)=O)[C@H]4OC(C)=O)[C@@H]3CC[C@@H]2C1=O	none
CC(=O)Nc1ccc(-c2nc3c(C)cccc3[nH]2)cc1	p53ts 32C kill inconclusive, FLuc inh 3.2µM, p53ts 39C kill inconclusive
CC(=O)Oc1ccc(/C=C\C(=O)C[C@@H]2O[C@@H](Oc3cc(OC(C)=O)c4c(c3)O[C@@H](c3ccc(OC(C)=O)cc3)CC4=O)[C@H](OC(C)=O)[C@H](OC(C)=O)[C@@H]2OC(C)=O)cc1	none (no result: p53ts 32C kill, p53ts 39C kill)
CCCCCCC(=O)Cc1cc(OC)c(OC)cc1/C=C(/C(C)=O)C(=O)OC	none (no result: FLuc inh)
CCOC(=O)c1c(C)[nH]c(C(=O)COC(=O)c2ccncc2)c1C	none
